Compounds with a hit are over-represented: about 9.3% of the library has one in this group of screens.
FLuc counter = firefly luciferase modulation, counter-screen for miR-21 project; P08659; purified FLuc, Km substrates, luminescence inhibition; Potency, µM (series often up to 57.5 µM), for the others: at the highest dose activity change, negative = inhibition, usual class: inhibitors; actives 6.9% (n = 360,000); AID 588342;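 further: plate controls were vehicle for no effect and reference inhibitor for full effect; nearly all actives have a fitted effect of over 55% in size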
Target sequence (P08659 whole entry, looked up): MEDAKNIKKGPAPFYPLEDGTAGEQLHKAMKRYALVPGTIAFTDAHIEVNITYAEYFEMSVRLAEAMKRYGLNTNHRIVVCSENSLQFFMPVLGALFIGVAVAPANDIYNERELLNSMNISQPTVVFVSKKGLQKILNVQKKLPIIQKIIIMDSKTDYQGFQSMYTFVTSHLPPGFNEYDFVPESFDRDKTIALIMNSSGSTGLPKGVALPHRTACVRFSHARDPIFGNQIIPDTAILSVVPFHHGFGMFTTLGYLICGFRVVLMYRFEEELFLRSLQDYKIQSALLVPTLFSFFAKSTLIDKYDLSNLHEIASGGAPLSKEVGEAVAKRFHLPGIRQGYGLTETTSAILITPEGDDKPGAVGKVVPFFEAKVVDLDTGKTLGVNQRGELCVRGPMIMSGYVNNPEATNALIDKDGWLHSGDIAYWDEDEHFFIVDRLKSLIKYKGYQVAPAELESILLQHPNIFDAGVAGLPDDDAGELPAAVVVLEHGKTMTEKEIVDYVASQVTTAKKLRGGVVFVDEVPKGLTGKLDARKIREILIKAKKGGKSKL
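Biochemical qHTS of compounds, final roughly 60 µM downward over six points, against 10 nM purified firefly luciferase using Km concentrations of substrates (10 uM D-luciferin, 10 uM ATP) in Tris acetate pH 7.5 buffer; luminescence output.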
Rab9 prom act = activates the Rab9 promoter. AID 485297. Potency, µM (highest dose often 9.22 µM), for the others: top-dose activation, negative = inhibition, hits mostly activators. actives 2.8% (n = 320,000). Huh7 Rab9 promoter-luciferase reporter, luminescence, 24 h; further: % of control where 0% means no effect; nearly all actives have a fitted effect of over 60% in size
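Quantitative HTS format; Huh7 Rab9-luciferase reporter cells (1500/well) receive compound 2 h post-plating, incubate 24 h at 37 °C, then get luciferase reagent for 10 min before luminescence reading.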
ELG1 repair inh = inhibitors of ELG1-dependent DNA repair in HEK293T cells | HEK293T ELG1-luciferase reporter, luminescence, 16 h; DNA damage induced by 5-fluorouridine | Potency, µM (highest dose often 46.1 µM), without a hit: at the top dose activity change, negative = inhibition, actives largely listed as inhibitors | actives 2.3% (n = 330,000); further: on the % scale 0 is the no-effect control and ±100 the full control effect; nearly all actives have a fitted effect of over 55% in size
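Quantitative HTS, concentration-response format. 2,000 cells/well co-treated with 5-fluorouridine and compound, 16 hr in 5% CO2 at 37 °C; ONE-Glo luminescence read after 30 min.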
NPC1 prom act = NPC1 promoter activation | Huh7 NPC1 promoter luciferase reporter, 24 h | Potency, µM (series often up to 9.22 µM), without a hit: at the top dose activation, most hits filed as activators | actives 2.4% (n = 320,000); further: % of control where 0% means no effect; nearly all actives have a fitted effect of over 60% in size
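Luminescence read-out of NPC1 promoter-driven luciferase in stably transfected Huh7 cells; compounds delivered in DMSO and left 24 h at 37C, 5% CO2, qHTS titration format.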
ELG1 genotox = induces genotoxicity in HEK293T cells with luciferase-tagged ELG1 | HEK293T ELG1-luciferase reporter, luminescence, 16 h | Potency, µM (series often up to 46 µM), inactives show at the highest dose activity change, positive = activation, most hits filed as activators | actives 1.3% (n = 330,000); further: % of control where 0% means no effect; nearly all actives have a fitted effect of over 60% in size
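ELG1-luciferase HEK293T cells, 2,000/well; compound pinned in; 16 hr, 37 °C, 5% CO2; ONE-Glo, 30 min RT; luminescence on CCD imager.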
SMN2 splice up = SMN2 splice variant enhancement | HEK293 SMN2-luciferase splicing reporter, luminescence, 30-36 h | Potency, µM (series often up to 46.1 µM), without a hit: at the highest dose activity change, positive = activation, usual class: activators | actives 2.8% (n = 210,000) | AID 1458; further: % of control where 0% means no effect; nearly all actives have a fitted effect of over 55% in size
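qHTS luciferase splicing reporter: luminescence rises when SMN2 exon 7 is included in transfected HEK293 cells. Compound exposure lasted 30-36 h at 37C, with 4.5 mM final sodium butyrate as control, followed by a ONE-Glo read.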
Active calls of the source: *; ? = inconclusive; . = no result given; [ ] = dose if it differs, or a comment. The call rests on the fitted dose curve; in most records, active means well fitted curve in the direction sought with a large enough effect; inconclusive means small, poorly fitted or top-dose-only effect, or another doubt; inactive means no such curve, though single readings can be large; an effect the other way counts as inactive or inconclusive. Potency means the concentration at half of the fitted maximal effect.

SMILES | FLuc counter | Rab9 prom act | ELG1 repair inh | NPC1 prom act | ELG1 genotox | SMN2 splice up
COC(=O)C1=C(C(=O)OC)[C@@H]2Nc3ccccc3[C@@]23C[C@@H](C(=O)OC)N(S(=O)(=O)c2ccc(C(F)(F)F)cc2)C3=N1 | . | . | . | . | . | 2%[9.22 µM]
O=C(Nc1ccccc1N1CCOCC1)c1cc(-c2ccncc2)nc2ccccc12 | -3% | -6% | 15µM* | -3% | -12% | -6%
CC(=O)c1cc(F)ccc1OCC(=O)N1CCCc2ccccc21 | ? | 7% | 21% | 11% | -1% | .
O=C(Nc1ccccc1)Nc1sccc1-c1nc2ccccc2s1 | 15µM* | -3% | -9% | 10% | -1% | .
COc1ccccc1C(=O)NC(=O)COC(=O)C1CC1C (configuration not stated) | 8.5µM* | 0% | 21% | 8% | -7% | .
O=C(N/N=C/c1cn(-c2cccs2)nc1-c1ccccc1)c1ccccc1O | 9.5µM* | -4% | ? | -2% | -2% | .
CCOc1cc(/C=N/NC(=O)CN(CCc2ccccc2)S(=O)(=O)c2ccc(NC(C)=O)cc2)ccc1O | -12% | -6% | 26µM* | -7% | -4% | -12%[1.84 µM]
N#C/C(=C\c1ccccc1)c1nc2ncccc2[nH]1 | 13µM* | 5% | 4% | -3% | 4% | 2%
CCN1C/C(=C/c2cccc([N+](=O)[O-])c2)C(=O)/C(=C/c2cccc([N+](=O)[O-])c2)C1 | -3% | -50% | 2.6µM* | -36% | -16% | -101%
Cc1cnc(NC(=O)c2cncc(Br)c2)s1 | 8.5µM* | 1.3µM* | ? | 2.2µM* | ? | .
Cc1c(C(=O)NC(C)c2ccncc2)oc2ccccc12 (configuration not stated) | -1% | 0% | 10% | -1% | -1% | -21%
O=C1c2ccccc2C(=O)N1Cc1ccccc1F | 0% | 0% | 12% | -5% | 0% | .
CCOC(=O)c1sc(NC(=O)CN2CCN(c3ccccc3)CC2)nc1C | 1% | -5% | ? | 1% | -4% | .
COc1ccccc1-c1c(-c2ccc(O)cc2O)n[nH]c1C(F)(F)F | 2% | -26% | 5.8µM* | -18% | -9% | .
COCc1cc(C)nc(SCC(=O)Nc2nc(C)cs2)c1C#N | 12µM* | 0.71µM* | ? | 0.63µM* | ? | .
Cc1cccc(OCCCn2c(=O)sc3ccccc32)c1 | 21µM* | 3.2µM* | ? | 6% | ? | -5%
CN=C1S/C(=C\c2cc(C)n(-c3ccccc3F)c2C)C(=O)N1C | 0.34µM* | 1.6µM* | ? | ? | ? | -46%
COC(=O)c1ccc(NC(=O)c2ccc3nccnc3c2)cc1 | ? | 2% | -7% | 2% | -7% | .
COc1ccc(-n2c(CC3C(=O)N(C)c4ccc(C)cc43)nc3ccccc3c2=O)cc1 (configuration not stated) | -3% | . | . | . | . | 4%
O=C(CCC1CCCC1)Nc1ccc(OCC(=O)N2CCOCC2)cc1 | 4.8µM* | 10% | ? | 10% | 8% | -1%
CCOCCCNc1ncnc2c1[nH]c1ccccc12 | ? | -9% | 15µM* | 1% | -1% | -60%
NC(=O)CCCSc1nc2ccccc2[nH]1 | -4% | 0% | 4% | 1% | -1% | -1%
COc1ccc(Nc2nc(-c3cccs3)cs2)cc1 | 0.67µM* | 2µM* | ? | 2.5µM* | 1.5µM* | 10µM*
O=C(Nc1cc(Cl)ccc1N1CCOCC1)c1ccc(Br)o1 | 0.85µM* | 0.56µM* | ? | 3.2µM* | 1.2µM* | .
COc1ccc(-c2c(C)nn3c(C(F)(F)F)cc(-c4ccccc4)nc23)cc1 | -4% | . | . | . | . | 2%
SMILES | FLuc counter | Rab9 prom act | ELG1 repair inh | NPC1 prom act | ELG1 genotox | SMN2 splice up
O=C(CCc1nnc2ccc(NCc3ccco3)nn12)Nc1ccc(F)cc1F | 1% | -1% | 9% | -2% | 4% | .
CC(=O)NC12CC3CC(C1)CC(C(=O)N1CCN(S(=O)(=O)c4cccc(C(F)(F)F)c4)CC1)(C3)C2 | 11% | -2% | 2% | 0% | 1% | .
CC1CCCC(C)N1C(=O)CN1c2cccc3cccc(c23)S1(=O)=O (configuration not stated) | . | . | -13% | . | -3% | .
N#C/C(=C\c1ccc(Cl)cc1)c1nc2ccccc2[nH]1 | -18% | . | . | . | . | 7%
Cc1cc(N/N=C/c2c[nH]c3ccccc23)c2ccccc2n1 | -7% | 2% | 17% | 8% | 1% | -7%
CC(=O)c1cccc(N=Cc2c(O)c3ccccc3oc2=O)c1 | 1.7µM* | -1% | 6% | -5% | 2% | .
Cc1cc(=O)[nH]c(N/N=C/c2ccc(F)cc2)n1 | ? | 23% | ? | 16% | 7% | .
CCOCCCNC(=O)c1cccc(OC2CCN(S(C)(=O)=O)CC2)c1 | 11µM* | 2.8µM* | ? | 3.5µM* | ? | .
CC(=O)c1cnc2c(-c3ccccc3)cnn2c1C | ? | 10% | ? | 13% | ? | -3%
CCCc1ccc2oc(C(=O)N3CCCC3)c(C)c2c1 | 21µM* | ? | ? | 23% | ? | .
O=C(COC(=O)c1cccnc1Cl)NCC1CCCO1 (configuration not stated) | 0% | -5% | 6% | -1% | 0% | 8%
COc1cc(/C=C2/C(=N)N3C(=NC2=O)SN=C3S(C)(=O)=O)ccc1OC(=O)c1ccco1 | 11µM* | 5% | ? | 1% | 0%[9.26 µM] | .
COc1cc(OC)c(-c2nn3c(C4CCCCC4)nnc3s2)cc1OC | -1% | -9% | 21µM* | -8% | 0% | -25%
O=C(NCCc1ccccc1)c1cc(-c2ccco2)on1 | 6µM* | 2.8µM* | ? | 2.5µM* | ? | 10µM*
Cc1csc2c(=O)sc(NC(=O)c3ccc(F)cc3Cl)nc12 | -1% | -11% | -21% | -1% | -9% | .
O=C(CN(CCc1ccccc1)S(=O)(=O)c1ccc(Cl)cc1)N/N=C/c1ccc2c(c1)OCO2 | -2% | -3% | -9% | 1% | 0% | -23%
CC(C)(C)NC(=S)Nc1cccc(C(F)(F)F)c1 | -7% | -7% | 12µM* | 3% | -15% | -35%
Cc1ccc(CNC(=O)c2cc(-c3ccccc3C)nn2CC2CC(c3cccnc3)=NO2)cc1 (configuration not stated) | . | . | ? | . | -7% | .
CC1(C)Oc2ccc(/C=C/C(=O)N3CCOCC3)c(O)c2C(N2CCOCC2)C1O (configuration not stated) | 3% | -5% | ? | 2% | 9% | 21%

Bioassay records (PubChem BioAssay)
